According to the supplement of paper PMC8975748:
Structures can show the parent of a compound that is named as a salt. ± gives the standard deviation of the averaged measurements.

Assays:
[1] = tested on: Saccharomyces cerevisiae BY4741 SeMeCo community; assay: mean cell size (pixel area) (pixels); higher = larger cells; details: 10 µM; 24 h; SM minimal medium
Summary of the method: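 Mean cell pixel area per well was measured in a four-plasmid fluorescent community of Saccharomyces cerevisiae BY4741, where every plasmid complements one auxotrophy and carries a fluorescent marker. Cells from an overnight preculture at OD600 = 1.0 were diluted to OD600 = 0.3 and dispensed at 70 µl into 384-well plates acoustically predosed with drug to a final 10 µM in SM medium. Incubation lasted 24 h, followed by paraformaldehyde fixation, automated confocal imaging and analysis in Harmony. Reported figures are averaged over 3 replicates. Same SeMeCo high-content imaging drug screen: Selleck FDA-approved drugs at 10 µM, 24 h in SM medium, 384-well plates, 3 replicates.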

[2] = tested on: Saccharomyces cerevisiae BY4741 SeMeCo community; assay: z-score of prototroph abundance vs DMSO median; higher = larger share of this subpopulation than in DMSO controls; details: 10 µM; 24 h; SM minimal medium; subpopulation (auxotrophy): Prototroph
Summary of the method: (§1)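 Cells of a Saccharomyces cerevisiae BY4741 community, carrying four plasmids that each restored one auxotrophy and encoded a distinct fluorescent protein, were pre-grown overnight to OD600 1.0 and diluted to 0.3. A 70 µl volume was added to 384-well plates acoustically predosed with library drugs (10 µM final) and grown 24 h in minimal SM medium. After paraformaldehyde fixation, automated confocal microscopy was used, with single-auxotroph fluorescent strains for thresholds and autofluorescence correction. The abundance of each subpopulation was scored as a z-score against the vehicle-well median.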

[3] = tested on: Saccharomyces cerevisiae BY4741 SeMeCo community; assay: z-score of subpopulation abundance vs DMSO median, subpopulation auxotrophic for L; higher = larger share of this subpopulation than in DMSO controls; details: 10 µM; 24 h; SM minimal medium; subpopulation (auxotrophy): L
Summary of the method: as §1

[4] = tested on: Saccharomyces cerevisiae BY4741 SeMeCo community; assay: z-score of subpopulation abundance vs DMSO median, subpopulation auxotrophic for U; higher = larger share of this subpopulation than in DMSO controls; details: 10 µM; 24 h; SM minimal medium; subpopulation (auxotrophy): U
Summary of the method: as §1

[5] = tested on: Saccharomyces cerevisiae BY4741 SeMeCo community; assay: z-score of subpopulation abundance vs DMSO median, subpopulation auxotrophic for H; higher = larger share of this subpopulation than in DMSO controls; details: 10 µM; 24 h; SM minimal medium; subpopulation (auxotrophy): H
Summary of the method: as §1

[6] = tested on: Saccharomyces cerevisiae BY4741 SeMeCo community; assay: z-score of subpopulation abundance vs DMSO median, subpopulation auxotrophic for LM; higher = larger share of this subpopulation than in DMSO controls; details: 10 µM; 24 h; SM minimal medium; subpopulation (auxotrophy): LM
Summary of the method: as §1

[7] = tested on: Saccharomyces cerevisiae BY4741 SeMeCo community; assay: z-score of subpopulation abundance vs DMSO median, subpopulation auxotrophic for HM; higher = larger share of this subpopulation than in DMSO controls; details: 10 µM; 24 h; SM minimal medium; subpopulation (auxotrophy): HM
Summary of the method: as §1

[8] = tested on: Saccharomyces cerevisiae BY4741 SeMeCo community; assay: z-score of subpopulation abundance vs DMSO median, subpopulation auxotrophic for UM; higher = larger share of this subpopulation than in DMSO controls; details: 10 µM; 24 h; SM minimal medium; subpopulation (auxotrophy): UM
Summary of the method: as §1

[9] = tested on: Saccharomyces cerevisiae BY4741 SeMeCo community; assay: z-score of subpopulation abundance vs DMSO median, subpopulation auxotrophic for HL; higher = larger share of this subpopulation than in DMSO controls; details: 10 µM; 24 h; SM minimal medium; subpopulation (auxotrophy): HL
Summary of the method: as §1

[10] = tested on: Saccharomyces cerevisiae BY4741 SeMeCo community; assay: z-score of subpopulation abundance vs DMSO median, subpopulation auxotrophic for HLU; higher = larger share of this subpopulation than in DMSO controls; details: 10 µM; 24 h; SM minimal medium; subpopulation (auxotrophy): HLU
Summary of the method: as §1

[11] = tested on: Saccharomyces cerevisiae BY4741 SeMeCo community; assay: z-score of subpopulation abundance vs DMSO median, subpopulation auxotrophic for HLM; higher = larger share of this subpopulation than in DMSO controls; details: 10 µM; 24 h; SM minimal medium; subpopulation (auxotrophy): HLM
Summary of the method: as §1

[12] = tested on: Saccharomyces cerevisiae BY4741 SeMeCo community; assay: z-score of subpopulation abundance vs DMSO median, subpopulation auxotrophic for HUM; higher = larger share of this subpopulation than in DMSO controls; details: 10 µM; 24 h; SM minimal medium; subpopulation (auxotrophy): HUM
Summary of the method: as §1

[13] = tested on: Saccharomyces cerevisiae BY4741 SeMeCo community; assay: z-score of subpopulation abundance vs DMSO median, subpopulation auxotrophic for LUM; higher = larger share of this subpopulation than in DMSO controls; details: 10 µM; 24 h; SM minimal medium; subpopulation (auxotrophy): LUM
Summary of the method: as §1

[14] = tested on: Saccharomyces cerevisiae BY4741 SeMeCo community; assay: z-score of subpopulation abundance vs DMSO median, subpopulation auxotrophic for HLUM; higher = larger share of this subpopulation than in DMSO controls; details: 10 µM; 24 h; SM minimal medium; subpopulation (auxotrophy): HLUM
Summary of the method: as §1

[15] = tested on: Saccharomyces cerevisiae BY4741 SeMeCo community; assay: z-score of subpopulation abundance vs DMSO median, subpopulation auxotrophic for HU; higher = larger share of this subpopulation than in DMSO controls; details: 10 µM; 24 h; SM minimal medium; subpopulation (auxotrophy): HU
Summary of the method: as §1

[16] = tested on: Saccharomyces cerevisiae BY4741 SeMeCo community; assay: z-score of subpopulation abundance vs DMSO median, subpopulation auxotrophic for M; higher = larger share of this subpopulation than in DMSO controls; details: 10 µM; 24 h; SM minimal medium; subpopulation (auxotrophy): M
Summary of the method: as §1

[17] = tested on: Saccharomyces cerevisiae BY4741 SeMeCo community; assay: z-score of subpopulation abundance vs DMSO median, subpopulation auxotrophic for LU; higher = larger share of this subpopulation than in DMSO controls; details: 10 µM; 24 h; SM minimal medium; subpopulation (auxotrophy): LU
Summary of the method: as §1

| Compound | mean cell size [1] | z-score of prototroph abundance [2] | z-score of subpopulation abundance [3] | z-score of subpopulation abundance [4] | z-score of subpopulation abundance [5] | z-score of subpopulation abundance [6] | z-score of subpopulation abundance [7] | z-score of subpopulation abundance [8] | z-score of subpopulation abundance [9] | z-score of subpopulation abundance [10] | z-score of subpopulation abundance [11] | z-score of subpopulation abundance [12] | z-score of subpopulation abundance [13] | z-score of subpopulation abundance [14] | z-score of subpopulation abundance [15] | z-score of subpopulation abundance [16] | z-score of subpopulation abundance [17] |
| --- | --- | --- | --- | --- | --- | --- | --- | --- | --- | --- | --- | --- | --- | --- | --- | --- | --- |
| CC(=O)[C@H]1CC[C@H]2[C@@H]3CC=C4C[C@@H](O)CC[C@]4(C)[C@H]3CC[C@]12C [Pregnenolone] | 12.46 ± 0.12 | 0.29 | 1.12 | -0.89 | -0.46 | 0.32 | -0.44 | -0.48 | 0.47 | -0.1 | 0.71 | -0.94 | -0.02 | 0.21 |  |  |  |
| CO[C@@H]1[C@@H](OC(N)=O)[C@@H](O)[C@H](Oc2ccc3c(O)c(NC(=O)c4ccc(O)c(CC=C(C)C)c4)c(=O)oc3c2C)OC1(C)C [Novobiocin Sodium] | 12.7 ± 0.19 | -1.53 | -0.72 | 0.65 | 1.97 | -0.47 | 1.59 | 0.58 | 1.28 | 1.49 |  | 2.57 | 1.43 | 0.56 | 2.61 |  |  |
| COC(=O)C1=C(C)NC(C)=C(C(=O)OC(C)C)C1c1cccc2nonc12 (centres undefined) [Isradipine] | 12.49 ± 0.11 | -0.42 | -0.22 | 0.74 |  | -1.09 | -0.24 | 1.06 | -0.52 |  | -0.7 | 0.44 | -0.39 | 0.04 | 0.75 | -0.1 | 0.62 |
| COc1ccc2cc3[n+](cc2c1OC)CCc1cc2c(cc1-3)OCO2 [Berberine chloride] | 12.5 ± 0.26 |  |  | -0.13 | 0.04 | 0.14 | -0.15 | -0.09 |  | 0.27 | -0.32 |  | -0.34 | -0.12 | -0.79 |  | -0.32 |
| Cc1ccc(C(=O)C(C)CN2CCCCC2)cc1 (centres undefined) [Tolperisone HCl] | 12.6 ± 0.14 |  |  | -0.15 | -0.79 | -0.14 |  | -0.03 | -0.34 | -0.71 | -0.48 | -0.56 |  | -0.57 |  |  | -0.75 |
| O=C(Cn1ccnc1[N+](=O)[O-])NCc1ccccc1 [Benznidazole] | 12.49 ± 0.12 | 0.22 | 0.22 | 0.63 | -0.18 | 0.19 | -0.4 |  | 0.08 | -0.74 | -0.65 | -0.52 | 0.15 | -0.21 | -0.83 |  |  |
| CCC(=O)NS(=O)(=O)c1ccc(-c2c(-c3ccccc3)noc2C)cc1 [Parecoxib] | 12.6 ± 0.088 | -0.12 | 0.2 | -0.29 | 0.1 | 0.77 | 0.95 | 0.49 | 0.12 |  | 0.22 | -0.44 | 0.13 | -0.37 | -0.34 | 0.6 | -0.15 |
| COCC1=C(C(=O)OC(C)OC(=O)OC(C)C)N2C(=O)[C@@H](NC(=O)/C(=N\OC)c3csc(N)n3)[C@H]2SC1 (some centres undefined) [Cefpodoxime proxetil] | 12.25 ± 0.089 | -0.89 | -0.07 |  | -0.09 | 0.62 | 0.76 | 0.01 | -0.24 | 0.57 | -0.08 | 0.76 |  | 0.35 | 0.99 |  |  |
| C1CCN2C[C@@H]3C[C@@H](CN4CCCC[C@@H]34)[C@H]2C1 [(-)-Sparteine Sulfate] | 12.2 ± 0.3 | 0.31 | -0.01 | -0.7 | 1.38 | -0.13 | 0.08 | 0.01 | 1.4 |  | -0.86 | 0.1 | -0.1 | -0.92 | -0.03 | -0.03 | -0.85 |
| Cn1c(=O)c2c(ncn2CC2OCCO2)n(C)c1=O [Doxofylline] | 12.2 ± 0.51 |  | 0.55 | -0.22 | -0.27 | 0.49 | -0.89 | -0.67 | 0.28 |  | -0.9 | -0.34 | -0.24 | -0.8 | -0.64 | -0.41 | 0.9 |
| OCCN1CCN(CCCN2c3ccccc3Sc3ccc(C(F)(F)F)cc32)CC1 [Fluphenazine dihydrochloride] | 12.4 ± 0.097 | -0.57 | 1.3 | -0.38 |  | 0.55 | 0.59 |  | 1.51 |  | 1.11 | -0.44 | 0.9 | 0.51 | 0.37 | -0.08 | 0.63 |
| CC(=O)OC(C)C[N+](C)(C)C (centres undefined) [Methacholine chloride] | 12.5 ± 0.13 |  | 0.65 |  | 0.16 | 0.88 | 0.64 | 0.68 | 0.45 |  | 0.76 | 0.26 |  | 0.95 | 0.67 | 0 | 1.46 |
| CO/N=C(\C(=O)N[C@@H]1C(=O)N2C(C(=O)[O-])=C(C[n+]3cccc4c3CCC4)CS[C@H]12)c1csc(N)n1 [Cefpirome sulfate] | 12.5 ± 0.22 | -0.2 | 1.19 | -0.71 | 0.64 | 0.27 | 0.31 | 0.21 | -0.18 |  | -0.14 | 0 | 0.18 | 0.23 | -0.75 | 0.51 | -0.12 |
| O=C1[C@@H]2[C@H]3CC[C@H](C3)[C@@H]2C(=O)N1C[C@@H]1CCCC[C@H]1CN1CCN(c2nsc3ccccc23)CC1 [lurasidone] | 12.19 ± 0.019 | 0.9 | 0.42 | -1.4 | 0.55 | 0.39 | -0.31 | -1.38 | 0.22 |  | -0.11 | -0.45 | -0.46 | -0.82 | -0.35 | -0.62 | -0.67 |
